Measured values: the supplement of paper PMC8728848
Only a selection was taken, and the strongest signals are over-represented in it overall.

Tests used:
Experiment in all cases: glycan array binding signal (z-score within array); higher = stronger binding
Conditions in all cases: glycan notation: IUPAC condensed, linker removed
[1] = target: GalNAc(a1-3)GalNAc(b1-3)Gal(a1-4)Gal(b1-4)GlcNAc
In short: (§1)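 Columns mapping to the same glycan were averaged after glycan names were converted to IUPAC-condensed notation. The data come from 3228 arrays in the Consortium for Functional Glycomics database, limited to those with an available protein sequence. Binding is reported as a within-array Z-score averaged across arrays of one protein sequence and across linkers.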

GalNAc(b1-3)GlcNAc = target: GalNAc(b1-3)GlcNAc
In short: as §1

GalNAc6S(b1-4)GlcNAc = target: GalNAc6S(b1-4)GlcNAc
In short: as §1

GlcA(b1-3)GlcNAc = target: GlcA(b1-3)GlcNAc
In short: as §1

[2] = target: GlcNAc(b1-2)Man(a1-3)[GlcNAc(b1-2)Man(a1-6)]Man(b1-4)GlcNAc(b1-4)GlcNAc
In short: as §1

[3] = target: GlcNAc(b1-3)Gal(b1-4)GlcNAc(b1-3)Gal(b1-4)GlcNAc
In short: as §1

[4] = target: GlcNAc(b1-3)Gal(b1-4)GlcNAc(b1-3)Gal(b1-4)GlcNAc(b1-3)Gal(b1-4)GlcNAc(b1-3)Gal(b1-4)GlcNAc(b1-2)Man(a1-3)[GlcNAc(b1-3)Gal(b1-4)GlcNAc(b1-3)Gal(b1-4)GlcNAc(b1-3)Gal(b1-4)GlcNAc(b1-3)Gal(b1-4)GlcNAc(b1-2)Man(a1-6)]Man(b1-4)GlcNAc(b1-4)GlcNAc
In short: as §1

Kdn(a2-6)Gal(b1-4)GlcNAc = target: Kdn(a2-6)Gal(b1-4)GlcNAc
In short: as §1

Man(a1-2)Man(a1-3)Man = target: Man(a1-2)Man(a1-3)Man
In short: as §1

[5] = target: Man(a1-3)[Man(a1-6)]Man(a1-6)[Man(a1-2)Man(a1-3)]Man(b1-4)GlcNAc(b1-4)GlcNAc
In short: as §1

[6] = target: Neu5Ac(a2-3)Gal(b1-3)GalNAc(b1-3)Gal(a1-4)Gal(b1-4)Glc
In short: as §1

[7] = target: Neu5Ac(a2-3)Gal(b1-3)GlcNAc(b1-4)Gal(b1-4)Glc
In short: as §1

[8] = target: Neu5Ac(a2-3)Gal(b1-4)GlcNAc(b1-2)Man(a1-3)[Neu5Ac(a2-6)Gal(b1-4)GlcNAc(b1-2)Man(a1-6)]Man(b1-4)GlcNAc(b1-4)GlcNAc
In short: as §1

[9] = target: Neu5Ac(a2-3)Gal(b1-4)GlcNAc(b1-3)Gal(b1-3)GlcNAc
In short: as §1

[10] = target: Neu5Ac(a2-3)Gal(b1-4)GlcNAc(b1-3)Gal(b1-4)GlcNAc(b1-3)Gal(b1-4)GlcNAc
In short: as §1

[11] = target: Neu5Ac(a2-3)Gal(b1-4)[Fuc(a1-3)]GlcNAc(b1-3)Gal(b1-4)[Fuc(a1-3)]GlcNAc(b1-3)Gal(b1-4)[Fuc(a1-3)]GlcNAc
In short: as §1

[12] = target: Neu5Ac(a2-3)Gal6S(b1-4)GlcNAc
In short: as §1

[13] = target: Neu5Ac(a2-3)Gal6S(b1-4)[Fuc(a1-3)]GlcNAc
In short: as §1

[14] = target: Neu5Ac(a2-3)GalNAc(b1-4)GlcNAc
In short: as §1

[15] = target: Neu5Ac(a2-6)Gal(b1-4)GlcNAc(b1-2)Man(a1-3)[Neu5Ac(a2-3)Gal(b1-4)GlcNAc(b1-2)Man(a1-6)]Man(b1-4)GlcNAc(b1-4)GlcNAc
In short: as §1

[16] = target: Neu5Ac(a2-6)Gal(b1-4)GlcNAc(b1-2)Man(a1-3)[Neu5Ac(a2-6)Gal(b1-4)GlcNAc(b1-2)Man(a1-6)]Man(b1-4)GlcNAc(b1-4)GlcNAc
In short: as §1

[17] = target: Neu5Ac(a2-6)Gal(b1-4)GlcNAc(b1-3)Gal(b1-4)GlcNAc(b1-6)[Gal(b1-3)]GalNAc
In short: as §1

[18] = target: Neu5Ac(a2-6)Gal(b1-4)GlcNAc(b1-3)Gal(b1-4)[Fuc(a1-3)]GlcNAc(b1-3)Gal(b1-4)[Fuc(a1-3)]GlcNAc
In short: as §1

[19] = target: Neu5Ac(a2-6)Gal(b1-4)GlcNAc6S
In short: as §1

[20] = target: Neu5Ac(a2-8)Neu5Ac(a2-3)Gal(b1-3)GalNAc(b1-4)[Neu5Ac(a2-8)Neu5Ac(a2-3)]Gal(b1-4)Glc
In short: as §1

[21] = target: Neu5Ac(a2-8)Neu5Ac(a2-3)[GalNAc(b1-4)]Gal(b1-4)Glc
In short: as §1

[22] = target: Neu5Ac(a2-8)Neu5Ac(a2-8)Neu5Ac
In short: as §1

Neu5Ac(b2-6)GalNAc = target: Neu5Ac(b2-6)GalNAc
In short: as §1

Neu5Gc(a2-3)Gal(b1-4)Glc = target: Neu5Gc(a2-3)Gal(b1-4)Glc
In short: as §1

[23] = target: Neu5Gc(b2-6)Gal(b1-4)GlcNAc
In short: as §1

B1: TAL6-6LysM (Trichoderma atroviride) (protein)
chain: AASKLGVPQPAQRDQVNCQLYAVQPNDNCIDISSKNNITYAQLLSWNPSLSSTCSNLASLNSSSICVSNPKGTFSISSNTVGATDIATTTAPVPSPTLDQTTSRCAKYYQVSDGDDCSHLTAQFAITLKDFIFLNSEVWQNCTNLELGYYYCVEPVGYISTYPGYLPTATTKPFNQTSATSLPYDGDPWARFSSNSSVIPIANGTRVDCYSYVYVKNLTENLFADCWNMASMYEITREELVLWNPSLGNDGSSGSNLSGAEASQVASSIAIPTTAPSSITTNLYTYPCTVAANISYCVALVSSTGALPTNTAPPGPHASGEISNCTAWFAPEAYDTCKSILDIFEMSFANFYKMNPSVGPDCSGLAVGTNYCVSTYPNGEDPNDDWDGDDSIPSISPTGIITPTPTQSGMVSNCNKFYDVHSNDGCSAIASSQHVDLSSLYKWNPAIKTDCSGLQASVYVCIGILTTSMSTTSKLPTTTSKPSTTSKPPTGITTPTPTQSGMVKNCNKFYDVHSGDGCSAIASSQKVNLSSFYLWNPAVKTDCSGLQASVFVCIGTLTTSMSTTTSKLPTTTSKPSTTSKPPTGIITPTPTQNGMVKNCNKFYDVHSGDGCSAIASSQKVNLSSFYLWNPAVKTDCSGLQASVFVCVGTATTTTAAGITTPTPTQSGMVSGCNKFYDVHAGDGCSAIASSQKIALSSLYKWNPAVKTDCSGLQASVYICIGVGNAAAARVTGAAASFLEQKLISEEDLNSAVDHHHHHH
glycan array binding signal (z-score) [1]: -0.794
glycan array binding signal (z-score) (GalNAc(b1-3)GlcNAc): -0.241
glycan array binding signal (z-score) (GalNAc6S(b1-4)GlcNAc): 0.157
glycan array binding signal (z-score) (GlcA(b1-3)GlcNAc): 1.11
glycan array binding signal (z-score) [2]: 0.42
glycan array binding signal (z-score) [3]: 0.291
glycan array binding signal (z-score) [4]: -0.734
glycan array binding signal (z-score) (Kdn(a2-6)Gal(b1-4)GlcNAc): 2.71
glycan array binding signal (z-score) (Man(a1-2)Man(a1-3)Man): -0.128
glycan array binding signal (z-score) [5]: 2.52
glycan array binding signal (z-score) [6]: -0.741
glycan array binding signal (z-score) [7]: 0.273
glycan array binding signal (z-score) [8]: -0.683
glycan array binding signal (z-score) [9]: -0.147
glycan array binding signal (z-score) [10]: 1.76
glycan array binding signal (z-score) [11]: 0.058
glycan array binding signal (z-score) [12]: 0.428
glycan array binding signal (z-score) [13]: -1.04
glycan array binding signal (z-score) [14]: -0.545
glycan array binding signal (z-score) [15]: -0.013
glycan array binding signal (z-score) [16]: 0.076
glycan array binding signal (z-score) [17]: -0.387
glycan array binding signal (z-score) [18]: 2.13
glycan array binding signal (z-score) [19]: 0.283
glycan array binding signal (z-score) [20]: 0.052
glycan array binding signal (z-score) [21]: 2.17
glycan array binding signal (z-score) [22]: -0.139
glycan array binding signal (z-score) (Neu5Ac(b2-6)GalNAc): -0.369
glycan array binding signal (z-score) (Neu5Gc(a2-3)Gal(b1-4)Glc): -1.25
glycan array binding signal (z-score) [23]: 0.217
